Results published in PubChem BioAssay (NCI).
The panel holds about 83,000 compounds, 20% with a hit somewhere; the sample as a whole holds those more often.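 Activity criterion: percent growth below 10, measured after cells in 96-well plates were exposed to a single compound concentration for 48 hours.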 Unmarked numbers belong to inactive results. The source made the active and inactive calls.

Key:
Experiment in all cases: NCI-60 one-dose screen, 48 h (100 = growth as untreated, 0 = no growth, -100 = all killed)
Settings in all cases: 10 µM unless noted
[1] = tested on: T-47D breast
[2] = tested on: BT-549 breast
[3] = tested on: MDA-MB-435 melanoma
[4] = tested on: SW-620 colon
[5] = tested on: MCF7 breast
[6] = tested on: HCT-116 colon
[7] = tested on: HCC-2998 colon
[8] = tested on: KM12 colon

`COc1ccccc1NC(=O)OCC12COCN1COC2` gave a growth [1] of 102%, a growth [2] of 117% and a growth [3] of 102%. For the same molecule, the growth [4] was 101%, the growth [5] was 92.4% and the growth [6] was 113%. It also gave a growth [7] of 116% and a growth [8] of 107%.

For `NNC(=O)Cc1ccccc1`, the growth [1] was 85%, the growth [2] was 108% and the growth [3] was 83.7%. It also gave a growth [4] of 86.2%, a growth [5] of 91.5% and a growth [6] of 90.6%. It also gave a growth [7] of 102% and a growth [8] of 80.1%.

Work on `COc1ccc(C2CC(c3ccc(Nc4ccnc5cc(Cl)ccc45)cc3)=NN2c2ccccc2)cc1` (centres undefined) yielded a growth [1] of 92.9%, a growth [2] of 99.8% and a growth [3] of 80.3%. It also gave a growth [4] of 96.3%, a growth [5] of 81.9% and a growth [6] of 72.4%. For the same molecule, the growth [7] was 101% and the growth [8] was 94.2%.

`COc1cc(C(=O)/C=C/c2cn(-c3ccccc3)nc2-c2cccc(Nc3ccnc4cc(Cl)ccc34)c2)cc(OC)c1OC` showed a growth [1] of 95.4%, a growth [2] of 93.3% and a growth [3] of 66.9%. It also gave a growth [4] of 99.1%, a growth [5] of 71.2% and a growth [6] of 68.1%. The growth [7] was 108% and the growth [8] was 93.5%.

With `CC(C)NCCCCCNc1cc(O)cc2cccnc12` the growth [1] was 31.3%, the growth [2] was 104% and the growth [3] was 101%. For the same molecule, the growth [4] was 83.1%, the growth [5] was 43.3% and the growth [6] was 65.5%. The growth [7] was 54.6% and the growth [8] was 100%.

In the case of `COc1ccc(/C(=C\c2ccc3c(c2)OCO3)C(=O)Nc2nc3ccccc3s2)cc1`, the growth [1] is reported as 86.1%, the growth [2] is reported as 103% and the growth [3] is reported as 99.1%. For the same molecule, the growth [4] was 108%, the growth [5] was 107% and the growth [6] was 85.4%. The growth [7] was 109% and the growth [8] was 101%.

For `COc1ccccc1/C=N\NC(=S)Nc1ccc(F)cc1`, the growth [1] was 72.5%, the growth [2] was 73.3% and the growth [3] was 1.12% (active). For the same molecule, the growth [4] was 37.5%, the growth [5] was 60.5% and the growth [6] was 68.7%. The growth [7] was 66.5% and the growth [8] was 51.4%.

In the case of `COc1ccc(Sc2[nH]c(C=O)c3ccccc23)cc1`, the growth [1] is reported as 57.2%, the growth [2] is reported as -7.47% (active) and the growth [3] is reported as -0.922% (active). It also gave a growth [4] of 16.1%, a growth [5] of 57.8% and a growth [6] of 61.1%. For the same molecule, the growth [7] was 16.3% and the growth [8] was 22%.

`N#CC1=C(N)Oc2nc[nH]c(=O)c2C1c1cccs1` (centres undefined) was tested, and the growth [1] was 95.2%, the growth [2] was 103% and the growth [3] was 101%. The growth [4] was 102%, the growth [5] was 97.1% and the growth [6] was 106%. For the same molecule, the growth [7] was 114% and the growth [8] was 108%.

For `CCN(CC)CCCC(C)Nc1cnc(C(=O)Nc2cc(C)cc3cccnc23)cn1` (centres undefined), the growth [1] was 32.6%, the growth [2] was 93.3% and the growth [3] was 83.7%. The growth [4] was 75.3%, the growth [5] was 57.3% and the growth [6] was 18%. For the same molecule, the growth [7] was 89.8% and the growth [8] was 97.9%.

`Cn1c(=O)c2[nH]c(Cc3ccc4c(c3)OCO4)nc2n(C)c1=O` gave a growth [1] of 99.8%, a growth [2] of 103% and a growth [3] of 107%. It also gave a growth [4] of 99.8%, a growth [5] of 97.7% and a growth [6] of 105%. It also gave a growth [7] of 109% and a growth [8] of 108%.

`NCCCOc1cc2ccccc2cc1C(=O)NCCCOc1cc2ccccc2cc1C(=O)Nc1ccc(Cl)cc1O` was tested, and the growth [1] was -67.6% (active), the growth [2] was -39.8% (active) and the growth [3] was -85.5% (active). For the same molecule, the growth [4] was -73.9% (active), the growth [5] was -93.5% (active) and the growth [6] was -85.8% (active). The growth [7] was -92.3% (active) and the growth [8] was -2.6% (active).

With `CC(=O)N[C@@H](CCC(N)=O)C(=O)O` the growth [1] was 107%, the growth [2] was 118% and the growth [3] was 99.6%. The growth [4] was 94.1%, the growth [5] was 98.8% and the growth [6] was 96.3%. The growth [7] was 99.5% and the growth [8] was 103%.

`N#Cc1nc(-c2ccc(Cl)cc2)cc(-c2ccc(Nc3nc(N4CCCCC4)nc(N4CCCCC4)n3)cc2)c1N` gave a growth [1] of 100%, a growth [2] of 99.2% and a growth [3] of 106%. The growth [4] was 99.3%, the growth [5] was 99.6% and the growth [6] was 102%. The growth [7] was 112% and the growth [8] was 107%.

`Cc1cc(C)c2c(n1)sc1c(Nc3ccc(OCc4ccccc4)cc3)ncnc12` showed a growth [1] of 95.7%, a growth [2] of 102% and a growth [3] of 107%. It also gave a growth [4] of 101%, a growth [5] of 93.2% and a growth [6] of 103%. The growth [7] was 96.1% and the growth [8] was 94.2%.

Work on `Clc1ccc(-c2nc(Br)cn3ccnc23)cc1` yielded a growth [1] of 54.4%, a growth [2] of 84.1% and a growth [3] of 111%. It also gave a growth [4] of 91.5%, a growth [5] of 64.1% and a growth [6] of 77.8%. The growth [7] was 104% and the growth [8] was 86.6%.

With `Cc1cc(N=Nc2ccc(-c3ccc(N=Nc4ccc(O)c(C(=O)O)c4)cc3)cc2)c(N)c(N=Nc2ccc(C(=O)O)cc2)c1N` the growth [1] was 78.6%, the growth [2] was 67.3% and the growth [3] was 99.5%. For the same molecule, the growth [4] was 95.6%, the growth [5] was 97.6% and the growth [6] was 65.5%. The growth [7] was 87.7% and the growth [8] was 92.1%.

Molecule `CCOCC(O)(c1ccc(Cl)cc1)c1ccc(Cl)cc1` has a growth [1] of 98.5%, a growth [2] of 115% and a growth [3] of 102%. For the same molecule, the growth [4] was 97.4%, the growth [5] was 110% and the growth [6] was 93%. For the same molecule, the growth [7] was 109% and the growth [8] was 90.4%.

With `CCCCc1n(Cc2ccc3ccccc3n2)cc[n+]1Cc1ccc2ccccc2n1` the growth [1] was 6.69% (active), the growth [2] was 2.91% (active) and the growth [3] was 7.37% (active). For the same molecule, the growth [4] was 22.1%, the growth [5] was 7.29% (active) and the growth [6] was 9.88% (active). For the same molecule, the growth [7] was 18.5% and the growth [8] was 5.78% (active).

For `CN1CCN(Cc2ccc(NC(=O)c3cncc(C#Cc4ccc(N)nc4)c3)cc2C(F)(F)F)CC1`, the growth [1] was 8.16% (active), the growth [2] was 18.7% and the growth [3] was 9.96% (active). For the same molecule, the growth [4] was -15.3% (active), the growth [5] was 19.9% and the growth [6] was 1.86% (active). The growth [7] was 29.8% and the growth [8] was 5.75% (active).

`COc1ccc(-c2nsc3c2NC(=O)CC3c2cccc(F)c2)cc1` (centres undefined) was tested, and the growth [1] was 33.7%, the growth [2] was 50.3% and the growth [3] was -34.1% (active). For the same molecule, the growth [4] was 18%, the growth [5] was 26.4% and the growth [6] was 22.9%. It also gave a growth [7] of 78.5% and a growth [8] of 16.7%.

In the case of `O=C(Nc1ccc(Cl)c(C(F)(F)F)c1)c1ccc(Nc2ccc(Cl)nn2)cc1`, the growth [1] is reported as 28.6%, the growth [2] is reported as 37.2% and the growth [3] is reported as 80.2%. For the same molecule, the growth [4] was 96.8%, the growth [5] was 53% and the growth [6] was 53.5%. For the same molecule, the growth [7] was 67.4% and the growth [8] was 51.1%.

In the case of `OC(c1cc(-c2ccc(C(F)(F)F)cc2)nc(-c2ccc(C(F)(F)F)cc2)c1)C1CCCCN1` (centres undefined), the growth [1] is reported as -67.9% (active), the growth [2] is reported as -79% (active) and the growth [3] is reported as -58.3% (active). For the same molecule, the growth [4] was -70.5% (active), the growth [5] was -80.8% (active) and the growth [6] was -77.3% (active). For the same molecule, the growth [7] was -70.8% (active) and the growth [8] was -87.7% (active).

For `CCOP(=O)(O)OP(=O)(O)OCC`, the growth [1] was 92.5%, the growth [2] was 102% and the growth [3] was 110%. The growth [4] was 103%, the growth [5] was 94.1% and the growth [6] was 106%. It also gave a growth [7] of 104% and a growth [8] of 103%.

For `CCOC(=O)C(Nc1ccccc1)C(=O)OCC`, the growth [1] was 102%, the growth [2] was 95.1% and the growth [3] was 110%. The growth [4] was 111%, the growth [5] was 95.8% and the growth [6] was 101%. It also gave a growth [7] of 103% and a growth [8] of 115%.

`O=C(Nc1ccccc1Cl)Oc1ccc2ccccc2c1` was tested, and the growth [1] was 88.5%, the growth [2] was 133% and the growth [3] was 105%. It also gave a growth [4] of 103%, a growth [5] of 84.4% and a growth [6] of 95.3%. It also gave a growth [7] of 95.1% and a growth [8] of 95.9%.

`COc1cc(C2CC(c3cccc(Nc4ccnc5cc(Cl)ccc45)c3)=NN2c2ccccc2)cc(OC)c1OC` (centres undefined) showed a growth [1] of 42.9%, a growth [2] of 88.6% and a growth [3] of 24.4%. For the same molecule, the growth [4] was 37.8%, the growth [5] was 60.6% and the growth [6] was 64.8%. The growth [7] was 91.8% and the growth [8] was 40.7%.

Molecule `CCN(C)CCCOc1ccc(/C(=C(\C)Cc2cccc(OC)c2)c2ccc(OC(C)=O)cc2)cc1` has a growth [1] of 75.6%, a growth [2] of 92.3% and a growth [3] of 97.1%. It also gave a growth [4] of 106%, a growth [5] of 51.4% and a growth [6] of 99.7%. It also gave a growth [7] of 101% and a growth [8] of 106%.
